# Measurements published in PubChem BioAssay (NCATS).
# Results filed as inconclusive are left out. Entries that show only a call come without a potency. The source made the active and inactive calls. Calls come from the whole dose curve; as a rule, active = well fitted inhibition curve with a large enough effect; inconclusive = small, poorly fitted or top-dose-only effect; inactive = no such curve, though single readings can be large or run the other way. Where a SMILES comes first, the peptide text is derived from it.
# System: Zika virus NS2B-NS3 protease (linked construct)
# Assay: Primary screen NINDS Rhodamine qHTS for Zika virus inhibitors (AID 1347160); note: nearly all actives have a fitted effect of over 55% in size
# Conditions: purified NS2B-NS3 protease, Rhodamine110 substrate fluorescence; series mostly up to 57.1 µM
# Outline: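 Rhodamine110-peptide cleavage (1.5 µM substrate) by 25 nM linked NS2B-NS3 enzyme at pH 8.0 (Tris, Tween 20), after 15 min RT preincubation with compounds; 15-min fluorescence change normalized to controls and Hill-fitted.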
row,SMILES,Potency
1,CCc1cc2c(=O)c(-c3nc4ccccc4s3)coc2c(CN2CCCCC2)c1O,inactive
2,CC1OC(OC2C(C)OC(OC3C(OC(=O)/C=C/c4ccc(O)cc4)C(CO)OC(OC4(COC(=O)/C=C/c5ccc(O)cc5)OC(CO)C(O)C4O)C3OC3OCC(O)(CO)C3O)C(O)C2O)C(O)C(O)C1O (stereo not given),inactive
3,C=CC(C)(C)C12CC3C(=O)NC(Cc4cnc[nH]4)C(=O)N3C1Nc1ccccc12 (stereo not given),inactive
4,CC1NC(=O)CNC(=O)C(C(C)C)NC(=O)C2CCCN2C(=O)C(C(C)C)NC(=O)C(Cc2c[nH]c3ccccc23)NC1=O (stereo not given) (cyclo(GAWVPV); configuration not given here),inactive
5,Cc1ncc([N+](=O)[O-])n1CC(O)CN1CCOCC1 (stereo not given),inactive
6,COC12CC3C(C(C)C1=CC(=O)O2)C(O)C(OC(C)=O)C1C(C)(C)C(OC(C)=O)CCC31C (stereo not given),inactive
7,OC[C@H]1O[C@@H](Oc2ccc3c(c2)OC[C@H]2c4cc5c(cc4O[C@@H]32)OCO5)[C@H](O)[C@@H](O)[C@@H]1O,inactive
8,C=C1[C@@H]2CC[C@@]3(C)[C@H](c4ccoc4)OC(=O)C[C@]13O[C@H]1CC(=O)C(C)(C)[C@H](CC(=O)OC)[C@]12C,inactive
9,C=CC(C)(C)O[C@@H]1O[C@H](CO[C@@H]2OC[C@](O)(CO)[C@H]2O)[C@@H](O)[C@H](O)[C@H]1O,inactive
10,Nc1ncnc2c1ncn2[C@H]1CCCO1,inactive
